From PubChem BioAssay
GASC-1 inh: inhibitors of GASC-1 histone demethylase, primary screen, biochemical, fluorescence, DELFIA europium. GST-JMJD2C(1-420) H3K9me3 demethylation. inhibition, % at 2.35 µM. Lysine-specific demethylase 4C (Homo sapiens), Q9H3R0. hit rate 0.069% among 330,000;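 active = more than half of a compound's replicate wells show inhibition beyond 50%, single wells judged on their own value; inconclusive = some, but no more than half, of replicates pass 50% inhibition; inactive = no replicate passes 50% inhibition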;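 note: signal counts dimethyl H3K9 product captured on neutravidin plate; 0% = median of DMSO wells and 100% = 0.3 times that DMSO median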
VLA-4 inh: inhibition in human VLA-4 binding assay, primary screen, VLA-4 allosteric modulator project, MLPCN library, flow cytometry, VLA-4 expressing cells; Integrin alpha-4 (Homo sapiens), P13612; ligand binding flow cytometry; inhibition, % (about 7 µM as worked out from the volumes in the protocol); hit rate 0.2% among 330,000; AID 2557, 2010; in the data active = inhibition above about 50%
MEX-5 binding: MEX-5 zinc finger RNA-binding disruptors – biochemical, C. elegans, fluorescence polarization, MLPCN library, primary screen; MEX-5/FITC-TCR2 RNA binding; hits give low values; activity score (negative = inhibition of binding), % at 10 µM; hit rate 0.38% among 300,000; AID 1832, 2009;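 active = inhibition past about -25% in most replicates, and total fluorescence under double the plate's negative control median, limit read from the data; inconclusive = replicates evenly split on the limit, or fluorescence at least double controls; inactive = too little inhibition in most replicates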;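 note: 0% = DMSO and -100% = 5 µM competing unlabeled TCR2 RNA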
V-ATPase pH: regulators of yeast V-ATPase proton pumping, primary screen, pHLuorin cytosolic pH fluorescence; S. cerevisiae; response, % at 10 µM; hit rate 0.37% among 350,000; in the data active = response mostly above about 7.3%, no sharp cut-off; inactive = mostly below about 5.4%; note: actives read high
m5-HT2A agonist: mouse Htr2a agonists via beta-arrestin recruitment, primary screen, cell-based, luminescence; CHO-K1 mHTR2A beta-arrestin complementation; percent of 30 µM serotonin response; activation, % at 7.6 µM; hit rate 0.66% among 360,000;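 active = activation above a run cutoff, the mean activation of all tested compounds plus 3 SD, cut at about 14% in these data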;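 note: 0% = plate median of compound wells and 100% = 30 µM serotonin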
Exocytosis inh: LAMP-1 surface exposure blockers, TALL-104 cells – cell-based, flow cytometry, MLPCN library, primary screen | TALL-104 LAMP-1 surface exposure; cells stimulated with thapsigargin and PMA | hit rate 0.66% among 360,000 | inhibition, % at 10 µM;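 active = inhibition above about 55%, limit read from the data; inconclusive = no clear call, values can overlap the other calls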
OPRM1 ag: OPRM1 agonists via beta-arrestin recruitment, confirmation, counter-screen for mouse HTR2A agonist project, cell-based, luminescence, single concentration; shares compounds with m5-HT2A agonist; hit rate 5.3% among 2,300; AID 624380, 2012; U2OS OPRM1 beta-arrestin PathHunter; DMSO 0%, DAMGO 9.3 µM 100%; activation, % at 9.3 µM;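 active = mean activation above the mean of DMSO-only wells plus 3 SD, cut at about 0.5% in these data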
Target sequence (P35372 whole entry, looked up): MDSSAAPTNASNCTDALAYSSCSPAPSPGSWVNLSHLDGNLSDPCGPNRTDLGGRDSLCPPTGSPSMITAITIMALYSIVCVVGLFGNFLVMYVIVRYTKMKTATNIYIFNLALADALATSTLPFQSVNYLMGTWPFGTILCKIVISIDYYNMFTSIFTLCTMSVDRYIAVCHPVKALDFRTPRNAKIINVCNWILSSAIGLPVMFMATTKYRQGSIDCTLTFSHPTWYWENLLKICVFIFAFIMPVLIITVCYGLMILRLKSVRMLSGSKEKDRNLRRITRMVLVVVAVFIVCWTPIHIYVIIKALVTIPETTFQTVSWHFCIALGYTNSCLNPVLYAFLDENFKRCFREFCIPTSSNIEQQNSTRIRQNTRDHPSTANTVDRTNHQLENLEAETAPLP
m5-HT2A ag conf: mouse HTR2A agonists, beta-arrestin recruitment, confirmation, cell-based, luminescence, CHO-K1 PathHunter, triplicate; hit rate 19% among 2,300; activation, % at 7.6 µM; DMSO 0%, 30 µM serotonin 100%; shares compounds with m5-HT2A agonist;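 active = mean activation across triplicates above the hit threshold derived in the original primary screen, cut at about 15% in these data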
An asterisk follows results filed as active; ? = inconclusive; / = no result given; ! = a repeat was not active. In the library only some 2.2% were active in any assay of this set; here they are far more common.

SMILES	GASC-1 inh	VLA-4 inh	MEX-5 binding	V-ATPase pH	m5-HT2A agonist	Exocytosis inh	OPRM1 ag	m5-HT2A ag conf
CCCC[C@@H]1CNC(=S)N1CCc1cccc(F)c1	6	/	1	7	15*	-7	0	-3
O=C(OC1CCCCC1=O)c1cc(S(=O)(=O)N2CCOCC2)ccc1F (stereo not given)	1	-3	-2	6	15*	-10	1.1*	6
O=C(NCC1CCCO1)NC1CCCCC1 (stereo not given)	-15	20	1	3	17*	0	-1	-4
O=C(NCc1nnnn1-c1ccc(F)c(F)c1)c1ccc(S(=O)(=O)N2CCOCC2)cc1	-13	4	0	-1	1	11	/	/
O=C(NNC(=O)c1cc(Cl)ccc1O)c1ccc(NS(=O)(=O)c2cccs2)cc1	5	-3	-10	-8	-2	5	/	/
Oc1ccc(C2CNCCc3c2cc(O)c(O)c3Cl)cc1 (stereo not given)	4	20	-12	-1	34*!	-4	0	145*
CCCCN(C=O)c1c(CC)nc2c(OCC(=O)N3CCOCC3)cccn12	/	/	/	/	16*	4	0	-3
Oc1ccc(C2CNCc3sccc32)cc1O (stereo not given)	/	22	/	1	48*	-4	0	151*
O=C(Nc1cccc(Oc2ccccc2)c1)C1Cc2c(-c3cccc(F)c3)ccnc2O1 (stereo not given)	/	/	/	/	2	6	/	/
COc1ccc(-n2c(=O)/c(=C\c3cccs3)s/c2=C(/C#N)C(=O)NCCN2CCOCC2)cc1	-41	0	-11	0	2	38	/	/
CCC1(C)Cc2c(sc(NC(=S)NC(=O)c3ccccc3)c2C#N)CO1 (stereo not given)	-2	20	2	-3	0	-2	/	/
O=C1Nc2cccnc2N(C(=O)CCl)c2ccccc21	-15	0	1	1	-1	15	/	/
CC[C@]12c3[nH]c4ccccc4c3CCN1C(=O)C(CC(=O)NCc1cccc(C(F)(F)F)c1)C[C@@H]2C(=O)N1CCN(C(=O)c2ccco2)CC1 (stereo not given in full)	5	-14	/	1	22*	-5	0	4
CCCCC[C@H](C)N1C[C@H](COCc2ccccc2)Oc2cc(N3CC[C@@H](O)C3)ccc2S1(=O)=O	/	/	/	/	-1	8	/	/
CC(C)(C)NC(=O)C(c1cc2ccccc2o1)n1c(=O)c(-c2cc3ccccc3[nH]2)nc2ccccc21 (stereo not given)	/	/	/	/	31*	8	0	2
CCCN(CCC)CCNC(=O)c1cc2c(-c3ccc(Cl)cc3)nn(C)c2s1	-9	23	3	-2	30*	25	0	51*
COc1cccc(CN2CCCC(C(=O)c3ccc4c(c3)OCO4)C2)c1O (stereo not given)	-8	5	2	0	-2	18	/	/
Cc1c(NC(=O)C(c2ccccc2)c2ccccc2)cccc1C(=O)O	-5	0	2	-2	7	-1	/	/
COc1ccc(/C=C2\CCc3c2nc2ccccc2c3C(=O)O)cc1OC	8	-2	-5	-62	2	-1	/	/
O=C1CCCc2nc3c(cc21)C(O)Oc1c-3ccc2ccccc12 (stereo not given)	12	0	1	-2	0	0	/	/
CN1CCc2c(sc3c2c(=O)n(-c2cccc(Cl)c2)c2nncn32)C1	5	2	-7	-1	23*	1	0	2
CCCN(C(=O)CSc1nnc2ccccn12)C1CCS(=O)(=O)C1 (stereo not given)	18	0	/	-1	-3	0	/	/
Cc1nc2c(cc1NC(=O)C(C)(C)C)nc(C)n2Cc1ccccc1	-8	0	-3	3	20*	0	0	-4
COC(=O)Cc1ccc(NC(=S)N2CCN(c3cccc(O)c3)CC2)cc1	2	-3	1	0	24*	-3	0	3
O=C(COC(=O)c1ccc([N+](=O)[O-])s1)NC(=O)NCc1ccccc1	-14	4	2	-3	-8	5	/	/
SMILES	GASC-1 inh	VLA-4 inh	MEX-5 binding	V-ATPase pH	m5-HT2A agonist	Exocytosis inh	OPRM1 ag	m5-HT2A ag conf
CCN(CC(=O)NCc1ccc(F)cc1)C(=O)c1cccnc1SC	-9	9	2	-7	15*	-7	-1	-6
Cc1ccc(C)c(N(C(=O)CCC(=O)Nc2cc(C)on2)C(C(=O)NC2CCCC2)c2ccco2)c1 (stereo not given)	1	15	0	-1	17*	-1	0	0
COc1cc(C(=O)N2CCC(N3CCCCCC3)CC2)cc(OC)c1OC	-10	2	-5	-2	15*	-2	0	7
CC1CCc2c(sc(Nc3nc4c(F)cccc4s3)c2C(N)=O)C1 (stereo not given)	2	-17	-2	0	19*	85*	0	12
CCOc1ccc(S(=O)(=O)NN=C2CCN(C(C)=O)CC2)cc1	-1	-5	2	4	7	-1	/	/
O=c1cc2oc3cc(O)c(O)cc3c(-c3ccccc3O)c-2cc1O	/	/	/	-3	3	-2	/	/
COc1cccc(CNS(=O)(=O)c2cc3c4c(c2)CCN4C(=O)CC3)c1	-5	2	2	-3	18*	-2	-1	-3
COc1ccc(NC(=O)/C=C/c2cccc(C(F)(F)F)c2)cn1	11	3	-4	9	2	17	/	/
CCN(CC)CCCNC(=O)c1cc2nc3c(c(C(F)(F)F)n2n1)CCc1ccccc1-3	-37	25	1	-4	-4	6	/	/
COc1ccc(-c2ccc(CN3C(C(C)C)C(=O)N(Cc4cn(Cc5ccco5)nn4)CCS3(=O)=O)cc2)cc1 (stereo not given)	/	/	/	0	18*	1	-1	-3
c1ccc(Nc2nc(Nc3ccccc3)nc(N3CCNCC3)n2)cc1	-5	24	1	-2	20*	5	0	11
Cc1ccc2c(CN3CCCCC3)cc(=O)oc2c1	4	0	1	-1	-4	-3	/	/
Cc1cc(C)c2nc(NNC(=O)c3ccc(S(=O)(=O)N4CC(C)CC(C)C4)cc3)sc2c1 (stereo not given)	1	-10	2	6	62*	2	0	-4
COC(=O)C1=C(C)N(c2cc(C)cc(C)c2)/C(=C/c2ccco2)C1=O	0	18	-2	2	5	7	/	/
